Test results taken from PubChem BioAssay AID1159580 (chemical genetic matrix, 2015).
Several values for one entry are separate records, joined by “and”; a condition that tells them apart may be missing. Equal values may be shown once. Among all 5,500 compounds or so, about 2,000 (36%) were called active. Roughly 18% stayed inconclusive and do not appear here. No stated cut-off is given here; in the data, active means normalized growth mostly below about 0.91 (no sharp cut-off); inconclusive means no clear call, values can overlap the other calls; inactive means mostly above about 0.92. This is one part of the list.

Assay: chemical genetic growth profiling, strain panel (AID 1159580);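 further: tested at 20 µM; growth read once vehicle control cultures reached saturation at 30 °C; 1 = growth at the plate median or of vehicle wells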
Details: S. cerevisiae deletion strains, growth OD

Measured: normalized growth

S=c1[nH]c2ccccc2s1
inactive: locus YAL013W, strain DEP1, stronger effect = lower value 1 | locus YAL021C, strain ccr4, stronger effect = lower value 0.941 | locus YAL030W, strain snc1, stronger effect = lower value 0.992 | locus YBL061C, strain skt5, stronger effect = lower value 0.986 | locus YBR009C, strain hhf1, stronger effect = lower value 0.972 | locus YBR021W, strain FUR4, stronger effect = lower value 1.06 | locus YBR023C, strain chs3, stronger effect = lower value 1.01 | locus YBR171W, strain sec66, stronger effect = lower value 0.965 | locus YBR229C, strain ROT2, stronger effect = lower value 0.989 | locus YBR231C, strain swc5, stronger effect = lower value 0.946 | locus YBR279W, strain paf1, stronger effect = lower value 0.982 | locus YCL011C, strain gbp2, stronger effect = lower value 0.966 | locus YCL016C, strain dcc1, stronger effect = lower value 1.02 | locus YCL029C, strain bik1, stronger effect = lower value 0.989 | locus YCL069W, strain vba3, stronger effect = lower value 0.983 | locus YCR088W, strain abp1, stronger effect = lower value 0.981 | locus YDL005C, strain med2, stronger effect = lower value 0.996 | locus YDL035C, strain GPR1, stronger effect = lower value 0.948 | locus YDL040C, strain nat1, stronger effect = lower value 0.983 | locus YDL074C, strain BRE1, stronger effect = lower value 0.975 | locus YDL101C, strain DUN1, stronger effect = lower value 0.99 | locus YDL134C, strain PPH21, stronger effect = lower value 0.985 | locus YDL185W, strain tfp1, stronger effect = lower value 0.979 | locus YDL192W, strain arf1, stronger effect = lower value 0.985 | locus YDR001C, strain nth1, stronger effect = lower value 0.992 | locus YDR069C, strain doa4, stronger effect = lower value 0.951 | locus YDR101C, strain arx1, stronger effect = lower value 1.01 | locus YDR150W, strain NUM1, stronger effect = lower value 0.986 | locus YDR159W, strain sac3, stronger effect = lower value 0.992 | locus YDR162C, strain NBP2, stronger effect = lower value 0.986 | locus YDR297W, strain sur2, stronger effect = lower value 0.97 | locus YDR318W, strain mcm21, stronger effect = lower value 0.996 | locus YDR334W, strain swr1, stronger effect = lower value 0.972 | locus YDR335W, strain msn5, stronger effect = lower value 0.984 | locus YDR388W, stronger effect = lower value 0.987 | locus YDR392W, strain spt3, stronger effect = lower value 0.879 | locus YDR502C, strain sam2, stronger effect = lower value 1 | locus YEL003W, strain gim4, stronger effect = lower value 0.952 | locus YEL037C, strain rad23, stronger effect = lower value 0.975 | locus YEL061C, strain CIN8 (second series), stronger effect = lower value 0.973 | locus YEL061C, strain CIN8, stronger effect = lower value 1.01 | locus YER015W, strain faa2, stronger effect = lower value 0.965 | locus YER016W, strain bim1, stronger effect = lower value 0.987 | locus YER110C, stronger effect = lower value 0.998 | locus YER111C, strain swi4, stronger effect = lower value 0.979 | locus YER155C, strain BEM2 (second series), stronger effect = lower value 0.986 | locus YER155C, strain BEM2, stronger effect = lower value 0.986 | locus YER167W, strain BCK2, stronger effect = lower value 1.02 | locus YFR010W, strain ubp6, stronger effect = lower value 0.95 | locus YGL078C, strain dbp3, stronger effect = lower value 1.02 | locus YGL086W, strain mad1, stronger effect = lower value 0.965 | locus YGL167C, strain pmr1, stronger effect = lower value 0.995 | locus YGL173C, strain kem1, stronger effect = lower value 0.91 | locus YGL227W, strain vid30, stronger effect = lower value 0.996 | locus YGL240W, strain doc1, stronger effect = lower value 0.923 | locus YGL248W, strain PDE1, stronger effect = lower value 0.991 | locus YGL253W, strain hxk2, stronger effect = lower value 0.938 | locus YGR078C, strain PAC10, stronger effect = lower value 0.958 | locus YGR135W, strain pre9, stronger effect = lower value 0.964 | locus YHR013C, strain ard1, stronger effect = lower value 1.02 | locus YHR079C, strain IRE1 (second series), stronger effect = lower value 1.01 | locus YHR094C, strain hxt1, stronger effect = lower value 1.02 | locus YHR129C, strain ARP1, stronger effect = lower value 0.992 | locus YHR142W, strain chs7, stronger effect = lower value 1.01 | locus YHR200W, strain rpn10, stronger effect = lower value 1.01 | locus YIL066C, strain RNR3, stronger effect = lower value 0.986 | locus YIL073C, strain SPO22, stronger effect = lower value 0.844 | locus YIL125W, strain kgd1, stronger effect = lower value 1.01 | locus YIR030C, strain dcg1, stronger effect = lower value 1.01 | locus YJL092W, strain hpr5, stronger effect = lower value 0.984 | locus YJL095W, strain BCK1 (second series), stronger effect = lower value 0.975 | locus YJL115W, strain asf1, stronger effect = lower value 0.983 | locus YJL129C, strain trk1, stronger effect = lower value 0.966 | locus YJL134W, strain LCB3, stronger effect = lower value 1 | locus YJL154C, strain vps35, stronger effect = lower value 0.983 | locus YJL164C, strain tpk1, stronger effect = lower value 1 | locus YJL166W, strain qcr8, stronger effect = lower value 0.962 | locus YJL168C, strain set2, stronger effect = lower value 0.996 | locus YJL187C, strain SWE1 (second series), stronger effect = lower value 0.964 | locus YJR043C, strain POL32, stronger effect = lower value 1 | locus YJR075W, strain HOC1, stronger effect = lower value 1.02
active: locus YAL026C, strain drs2, stronger effect = lower value 0.891 | locus YDR137W, strain rgp1, stronger effect = lower value 0.808 | locus YDR195W, strain ref2 1.18 [resistant] | locus YGR229C, strain SMI1, stronger effect = lower value 0.804 | locus YGR252W, strain gcn5, stronger effect = lower value 0.691 | locus YHR027C, strain rpn1, stronger effect = lower value 0.903 | locus YHR079C, strain IRE1, stronger effect = lower value 0.78 | locus YJR066W, strain TOR1, stronger effect = lower value 0.732
1 (inactive) and 0.821 (active): locus YHR030C, strain SLT2, stronger effect = lower value
0.99 (inactive) and 0.818 (active): locus YJL095W, strain BCK1, stronger effect = lower value
